# Coupling enz: coupling enzyme interference in Giardia aldolase counter-screen. 290,000 compounds, 0.67% hits. AID 2472. coupling enzyme system counterscreen, AmpLite Red fluorescence. activity change, negative = inhibition, % at 58.2 µM, hits read low; in the data active = activity change below about -30%
#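 Counterscreen of the coupled detection system alone, without aldolase: glyceraldehyde-3-phosphate coupling enzymes plus AmpLite Red readout. Compounds at 57.5 uM final, 10 min RT preincubation, 20 min RT reaction, fluorescence 525/598 nm.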
# Tau FP inhib: blocks human tau fibril formation measured by polarization; K18 P301L tau heparin fibrillization, Alexa594 FP, 6 h; P10636; 280,000 compounds, 0.39% hits; Potency, µM (doses to about 57.7 µM), inactives show at the top dose activity, negative = inhibition, usual class: inhibitors; also: potency is read from the fitted curve at half-maximal effect; nearly all actives have a fitted effect of over 55% in size
# Target sequence (P10636 561-689 P618L limits assumed): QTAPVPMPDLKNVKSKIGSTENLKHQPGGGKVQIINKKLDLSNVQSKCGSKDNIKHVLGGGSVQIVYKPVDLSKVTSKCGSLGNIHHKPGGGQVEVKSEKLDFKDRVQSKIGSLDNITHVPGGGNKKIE
#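 Steps: dispense K18 P301L tau (15 uM plus 0.24 uM Alexa 594 tracer, final) in pH 7 sodium acetate; add compound; add heparin (20 uM final); incubate 6 hr, 37 C; add ThT (30 uM final); after 1 hr ambient, read FP.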
# Tau ThT inhib: blocks human tau fibril formation measured by thioflavin T | recombinant tau K18 P301L, heparin-induced fibrillization, ThT fluorescence | Potency, µM (doses to about 57.4 µM), for the others: at the highest dose activity, negative = inhibition, usual class: inhibitors | 270,000 compounds, 2.1% hits | AID 1460; also: potency is read from the fitted curve at half-maximal effect; nearly all actives have a fitted effect of over 55% in size
#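 Recombinant human tau K18 fragment […] carrying P301L, 15 uM unlabeled plus 0.24 uM Alexa 594-labeled, was fibrillized with 20 uM heparin in 100 mM sodium acetate pH 7 for 6 hr at 37 C; 30 uM ThT fluorescence read after 1 hr.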
# Tau fluor counter: counter-screen for tau fibril formation inhibitors; Potency, µM (doses to about 57.7 µM), without a hit: at the highest dose activity change, negative = decrease; tau K18 P301L (four-repeat tau fragment) Alexa594 fluorescence, heparin fibrillization; AID 1463; 280,000 compounds, 0.93% hits; also: potency is read from the fitted curve at half-maximal effect; nearly all actives have a fitted effect of over 55% in size
#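 Human K18 P301L tau (15 uM unlabeled plus 0.24 uM Alexa 594-labeled, final) in 100 mM sodium acetate pH 7 was mixed with compound and 20 uM heparin and incubated 6 hr at 37 C.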
# Active calls of the source: *; ? = inconclusive; nt = no result given; ! = not active in a repeat; [ ] = another dose, or the depositor's remark. An excerpt weighted towards active compounds, which were near 2.7% of everything screened. Unless noted, calls follow the shape of the dose curve; as a rule, active = well fitted curve in the direction sought with a large enough effect; inconclusive = small, poorly fitted or top-dose-only effect, or another doubt; inactive = no such curve, though single readings can be large; an effect the other way counts as inactive or inconclusive. % is scaled to controls: 0 for no effect and ±100 for the full control effect.
SMILES,Coupling enz,Tau FP inhib,Tau ThT inhib,Tau fluor counter
CC1=CN2C(=N)/C(=C/c3ccc(Sc4ccc(C)cc4)o3)C(=O)N=C2S1,0,-5%,7.9µM*,?
C=CCc1cccc(/C=N/NC(=O)CCCNc2ccc(C)cc2)c1O,-7,11%,?,11µM*[quencher]
CCN(CC)CCCNC1=C(Cl)C(=O)c2ccccc2C1=O,-13,-8%,?,-25%
CC[n+]1c(/C=C(\C)Nc2ccccc2)sc2ccccc21,-2,4%,?,-3%
O=C(N/N=C/c1ccc(N2CCCCC2)o1)C(O)(c1ccccc1)c1ccccc1,-7,?,?,-24%
COCCNC(=O)c1c(N)n(-c2ccccc2)c2nc3ccccc3nc12,-6,-4%,?,-21%
COc1cc(/C=C/C(=O)c2c(O)cc(C)oc2=O)cc(OC)c1O,1,-14%,28µM*,?
COc1cc([N+](=O)[O-])cc(/C=N/NC(=O)c2ccc(NC(=O)c3ccc(C)cc3)cc2)c1O,2,15%,2µM*,?
O=C1c2ccccc2-c2nc3ccccc3nc21,-7,?,20µM*,?
Cc1cccc(CN2CCN(C(C)C(=O)NC(C)c3ccccc3)CC2)c1 (configuration not stated),0,nt,nt,nt
COC(=O)[C@@]1(Cc2ccc(OC)cc2)[C@H]2c3cc(C(=O)N4CCCC4)n(CCc4ccccn4)c3C[C@H]2CN1C(=O)c1ccccc1,0,0%,?,-12%
CCOC(=O)c1ccc(NC(=O)c2c(NC(C)=O)sc3c2CCC(C)C3)cc1 (configuration not stated),nt,-6%,?,-26%
O=C1C(Cl)=C(N2CCN(c3ccccc3[N+](=O)[O-])CC2)C(=O)c2ccccc21,-41*,10µM*,3.5µM*,8.9µM*[quencher]
CC1CCN(C2=C(NS(=O)(=O)c3ccc(Cl)cc3)C(=O)c3ccccc3C2=O)CC1,-34*,-7%,?,?
CCn1c2ccccc2c2nnc(NN)nc21,-8,?,14µM*,-11%
Nc1cccc2c1C(=O)N(C(=O)c1ccco1)C2=O,0,-1%,-13%,-1%
CCOC(=O)N1C2=NC(C(=O)OC)=C(C(=O)OC)[C@@H]3N(C)c4ccc(OC)cc4[C@]23C[C@H]1C(=O)OC,3,4%[11.6 µM],3%[11.5 µM],4%[11.6 µM]
Cc1ccc(S(=O)(=O)Nc2cc(=O)[nH]c(SCC(=O)Nc3cccc(C)c3)n2)cc1,1,16µM*,nt,?
O=C1CCCc2c1sc1nc3n(c(=O)c21)CCCCC3,4,5%,-7%,-5%
CN1CCc2nc3sc(C(=O)Nc4cccc(C#N)c4)c(N)c3cc2C1,nt,3%,13µM*,?
NNc1nncc2ccccc12,-59*!,?,?,-12%
Cc1ccc(OCCn2cc(/C=N/NC(=O)c3ccncc3)c3ccccc32)cc1,-2,5%,-8%,13µM*[quencher]
O=C(/C=C/c1cn(CC(O)CN2CCCCCC2)c2ccccc12)c1ccccc1 (configuration not stated),nt,-6%,?,?
COc1cc(C=C2C(=O)c3ccccc3C2=O)ccc1O,-7,-5%,?,-18%
Cc1cn2c(=O)cc(COc3ccc(NC(=O)c4ccc(C(C)(C)C)cc4)cc3)nc2s1,nt,-4%,?,-6%
SMILES,Coupling enz,Tau FP inhib,Tau ThT inhib,Tau fluor counter
CCOC(=O)c1[nH]c2ccc(Cl)cc2c1NC(=O)/C=C/c1ccc2c(c1)OCO2,4,-12%,11%,-22%
Cc1[nH]c2ccccc2c1C(=O)CSC(=S)N(C)C1CCCCC1,-10,25µM*,-14%,?
CCOCCOC(=O)C1=C(C)Nc2ccc(C)cc2S1,0,1%,?,-22%
CCOC(=O)c1c(C)oc2ccc(N(C(=O)Oc3ccccc3)S(=O)(=O)c3ccc(CC)cc3)cc12,nt,2%,-3%,-24%
O=C(Cc1cc(=O)[nH][nH]1)N/N=C/C(Cl)=C/c1ccccc1,8,?,2.8µM*,?
CCS(=O)(=O)C1=NN2C(=N)/C(=C\c3ccc(SCc4ccco4)o3)C(=O)N=C2S1,5,-21%,14µM*,?
COc1ccc(-c2[nH]c(-c3ccc(C)cc3)nc2SCC(=O)NC2CCCC2)cc1,-8,7%,?,?
CC(=O)N1CCN(c2ccc([N+](=O)[O-])c(NCC3CCCO3)c2)CC1 (configuration not stated),1,-1%,14µM*,0%
COc1ccccc1/C=C/C(=O)Nc1ccc(N2CCOCC2)cc1,-1,6%,2.5µM*,?
COc1ccccc1NC(=O)c1cc2ccc(O)cc2o/c1=N\O,-4,5%,7.1µM*,?
COc1ccccc1/C=C/C(=O)Nc1ccc2c(c1)OCCO2,-11,3%,?,?
Cc1noc(C)c1-c1ccc2ncnc(NCc3cccc(F)c3)c2c1,-1,nt,nt,nt
Cc1cc(Nc2ccccc2F)n2nc(Cc3ccc(Cl)cc3)nc2n1,nt,-1%,16%,16%
O=[N+]([O-])c1ccc(N2CCCCC2)cc1N1CCOCC1,1,-11%,?,-6%
Cc1nn(C(=O)c2ccc(Cl)cc2)c(C)c1S(=O)(=O)N1CCOCC1,nt,8%,3%,8%
COc1ccc(CCC(=O)NC2CC(=O)N(c3ccc(C)cc3)C2)cc1 (configuration not stated),nt,-12%,-4%,-3%
Cc1ccn2c(Nc3ccc4c(c3)OCO4)c(-c3ccc(O)cc3)nc2c1,1,3%,?,18µM*[quencher]
C[C@@H]1CN(CCCn2c3ccccc3c3ccccc32)C[C@H](C)N1,-3,-8%,-16%,-18%
CCSc1nc2ccccc2n1CC(N)=O,-1,7%,-1%,3%
Cc1cc(Nc2ccc(C)c(Cl)c2)n2nc(Cc3ccccc3)nc2n1,nt,4%,-12%,4%
CC(/C=N/NC(=O)c1cc(-c2ccncc2)nc2ccccc12)=C\c1ccco1,-40*,-5%,?,?
Cc1ccc(-c2cc(O)cc3sc(=O)oc23)cc1C,0,22µM*,?,16µM*[quencher]
C=CCC1(C)OC=Cc2nc3cc(Cl)c(Cl)cc3nc21 (configuration not stated),2,1%[11.6 µM],-11%[11.5 µM],-12%[11.6 µM]
CCCN(CCC)CC(O)Cn1cc(/C=C/C(=O)c2ccc(C)cc2)c2ccccc21 (configuration not stated),nt,-12%,18µM*,?
CCOc1ccc(C2C(=O)N(C3CCCCCC3)CC(=O)N2CCc2ccc(OC)c(OC)c2)cc1OC (configuration not stated),nt,-12%,1%,-8%
CCOC(=O)c1ccc(CN(Cc2ccc(F)cc2)S(=O)(=O)c2ccc(F)cc2)cc1,nt,-9%,-3%,-23%

# Assay outcomes as filed in PubChem.
